Our source for the outcome and AC50 values is PubChem BioAssay (EPA / NIEHS).

Each structure is given as a SMILES string. Inconclusive results are not listed. Activity calls are given as the source filed them. How the source made its calls: active means hit-call score of the fitted dose curve at least 0.9, where 1 is the maximum; inconclusive means response in the unintended direction; inactive means score below 0.9.

Sequence of human MET Proto-Oncogene, Receptor Tyrosine Kinase (MET), MET (gene 4233) (P08581 whole entry, looked up): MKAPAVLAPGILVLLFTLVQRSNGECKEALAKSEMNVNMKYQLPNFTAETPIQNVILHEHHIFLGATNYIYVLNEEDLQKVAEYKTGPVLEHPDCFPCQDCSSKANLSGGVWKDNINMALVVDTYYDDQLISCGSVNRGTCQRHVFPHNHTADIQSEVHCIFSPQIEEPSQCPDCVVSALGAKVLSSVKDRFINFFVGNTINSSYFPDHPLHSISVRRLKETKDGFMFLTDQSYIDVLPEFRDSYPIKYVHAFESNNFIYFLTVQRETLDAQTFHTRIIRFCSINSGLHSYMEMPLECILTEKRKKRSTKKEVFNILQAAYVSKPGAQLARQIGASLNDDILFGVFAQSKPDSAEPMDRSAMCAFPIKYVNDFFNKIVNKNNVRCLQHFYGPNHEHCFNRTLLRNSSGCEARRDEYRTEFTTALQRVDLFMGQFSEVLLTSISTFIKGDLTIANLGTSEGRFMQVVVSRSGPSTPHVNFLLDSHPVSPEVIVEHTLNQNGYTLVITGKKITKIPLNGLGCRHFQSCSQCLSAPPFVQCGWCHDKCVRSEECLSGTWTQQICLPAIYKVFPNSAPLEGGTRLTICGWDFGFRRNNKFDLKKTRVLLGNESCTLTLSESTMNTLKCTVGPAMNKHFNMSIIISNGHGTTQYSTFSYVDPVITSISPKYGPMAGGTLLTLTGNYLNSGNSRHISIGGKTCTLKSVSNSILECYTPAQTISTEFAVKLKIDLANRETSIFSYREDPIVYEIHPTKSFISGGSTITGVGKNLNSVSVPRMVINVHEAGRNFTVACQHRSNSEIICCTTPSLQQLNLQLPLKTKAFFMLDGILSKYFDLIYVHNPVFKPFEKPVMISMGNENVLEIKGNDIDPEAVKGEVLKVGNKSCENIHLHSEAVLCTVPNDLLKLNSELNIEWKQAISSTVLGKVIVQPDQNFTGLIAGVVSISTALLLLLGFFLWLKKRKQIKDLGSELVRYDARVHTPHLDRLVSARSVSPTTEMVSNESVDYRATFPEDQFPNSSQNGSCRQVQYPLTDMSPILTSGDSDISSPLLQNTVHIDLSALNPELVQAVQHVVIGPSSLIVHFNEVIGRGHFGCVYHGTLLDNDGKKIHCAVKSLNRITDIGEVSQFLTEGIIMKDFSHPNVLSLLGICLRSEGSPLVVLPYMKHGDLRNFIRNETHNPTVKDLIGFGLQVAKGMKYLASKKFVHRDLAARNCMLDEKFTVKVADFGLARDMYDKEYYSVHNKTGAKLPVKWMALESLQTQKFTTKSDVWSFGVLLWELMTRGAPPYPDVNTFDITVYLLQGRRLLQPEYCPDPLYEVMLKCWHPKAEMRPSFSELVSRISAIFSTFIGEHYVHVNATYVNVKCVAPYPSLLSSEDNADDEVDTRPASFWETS

The test has as its target human MET Proto-Oncogene, Receptor Tyrosine Kinase (MET), MET (gene 4233) (UniProt P08581). Put plainly: NVS_ENZ_hMet: NovaScreen (NVS) Enzymatic Assay for human MET Proto-Oncogene, Receptor Tyrosine Kinase (MET) (AID 2283180). As to the method:
NVS_ENZ_hMet is a biochemical, single-readout assay that uses extracted gene-proteins in a cell-free assay. Measurements were taken 1 hour after chemical dosing in a 384-well plate.NVS_ENZ_hMet is one of one assay component(s) measured or calculated from the NVS_ENZ_hMet assay. It is designed to make measurements of enzyme activity, a form of enzyme reporter, as detected with fluorescence intensity signals by Fluorescence and electrophoretic mobility shift technology.Data from the assay component NVS_ENZ_hMet was analyzed into 1 assay endpoint. This assay endpoint, NVS_ENZ_hMet, was analyzed in the positive analysis fitting direction relative to DMSO as the negative control and baseline of activity. Using a type of enzyme reporter, loss-of-signal activity can be used to understand changes in the enzymatic activity as they relate to the gene MET. Furthermore, this assay endpoint can be referred to as a primary readout, because this assay has produced multiple assay endpoints where this one serves a enzymatic activity function. To generalize the intended target to other relatable targets, this assay endpoint is annotated to the kinase intended target family, where the subfamily is receptor tyrosine kinase.
Binding assays used specific radioligands (tritiated, iodinated) with non-radioactive competitive displacement ligands in agonist or antagonist protocols (as indicated) and various reference compounds and inhibitors to titrate specific binding to receptors and transporters. Most enzyme assays (CYPs, kinases, phosphatases, proteases, HDACs) used recombinant protein and specific substrates (fluorescence mostly, some colorimetric and radioactive) and inhibitors, followed by a biochemical separation of substrate and product. All assays for the biochemical HTS were initially run in duplicate at a single concentration (10 uM for CYP450 assays and 25 uM for all others). Assay-chemical combinations meeting a pre-defined threshold (e.g., 30% inhibition and other criteria defined below) were then run in singleton concentration-response format with maximum concentration of 20 uM for CYPs and 50 uM for all others. Each assay was run with positive and negative controls, and concurrent controls on every plate. The follow-up (secondary) screen tested active chemical-pairs in concentration series, as well as a few additional assays not tested in the primary screen, some selected negative inactives, and several cases re-run in the concentration series for confirmatory purposes.
Take `CC(O)CO` (stereo not given): the molecule was classed as inactive.
A word on the AC50: it is the midpoint of the concentration-response curve, whichever way the signal moves. Consider `S=C([S-])NCCNC(=S)[S-].[Mn+2]`, for which the AC50 is 20.5 µM (active).
Same read-out and setting: under `O=C(O)Cc1cc(I)c(Oc2cc(I)c(O)c(I)c2)c(I)c1` stands 26.7 µM (active).
With `O=C(NO)C1(NS(=O)(=O)c2ccc(Oc3ccc(F)cc3)cc2)CCOCC1`, the molecule was called inactive.
`O=C(O)c1cccc(Oc2ccccc2)c1`: the outcome was inactive.
The same measure, in the same setting: under `O=c1[nH]cnc2c1ncn2[C@H]1CC[C@@H](CO)O1` stands “inactive”; under `Cc1ccc(N)cc1O`, “inactive”; under `COc1cc(C(=O)NC2CCN(C)CC2)ccc1Nc1ncc2c(n1)N(C1CCCC1)CC(F)(F)C(=O)N2C`, “inactive”.
Consider `COc1ccc(S(=O)(=O)N2C(=O)[C@@](c3ccccc3OC)(N3C[C@H](O)C[C@H]3C(=O)N(C)C)c3cc(Cl)ccc32)c(OC)c1`, for which the molecule was called inactive.
Same read-out and setting: under `O=C(c1ccccc1)c1ccccc1` stands “inactive”; under `CCN(CC)C(=O)c1cc(S(=O)(=O)Cc2ccccc2)c(N2CCC(c3ccccc3)CC2)cc1N(CC)CCN(C)C`, “inactive”; under `CC(=O)Oc1ccccc1C(=O)O`, “inactive”.
On the same count and under the same terms, under `OCC(CO)n1cnc(-c2ccc(F)cc2)c1-c1ccnc(Oc2ccccc2)n1` stands “inactive”; under `NCCO`, “inactive”; under `O=C(O)c1ccc2c(c1)nc(C(=O)NC1CCN(C3CC3)CC1)n2Cc1cc(-c2ccc(Cl)s2)on1`, “inactive”.
On the same count and under the same terms, under `CCCCc1ccc2c(n1)[C@@H](c1ccc(OC)cc1C[C@H](C)C(=O)O)[C@H](C(=O)O)[C@H]2c1ccc2c(c1)OCO2` stands “inactive”; under `CN(C)c1ccc(N=NS(=O)(=O)O)cc1`, “inactive”; under `CCN(Cc1cccnc1)C(=O)c1cccc(Cl)c1[C@]1(C)C(=O)N(Cc2ccc(OC)cc2OC)c2ccc(Cl)cc21`, “inactive”.
As to `Cc1nc(-c2ccccn2)ncc1C(=O)Nn1cc(C)c2cc(F)ccc21`, the outcome was inactive.
As to `c1ccc2ccccc2c1`, the molecule was called inactive.
On the same count and under the same terms, under `O=C1NC(=O)C(c2ccccc2)(c2ccccc2)N1` stands “inactive”.
Regarding `Nc1ccccc1N`, the AC50 is 32.2 µM (active).
For `CCc1nc(N)nc(N)c1-c1ccc(Cl)cc1`, the molecule was classed as inactive.
Same read-out and setting: under `N[C@@H](Cc1cc(I)c(Oc2ccc(O)c(I)c2)c(I)c1)C(=O)O` stands “inactive”.
In the case of `CCCCCCCCCCCCc1ccccc1S(=O)(=O)O`, the AC50 was 26.2 µM (active).
On to `Cc1ncc([C@@H](CCCCCCc2ccc3c(n2)NCCC3)CC(=O)O)cn1`, for which the outcome was inactive.
Turning to `CCCCCCCCCCCCCCOS(=O)(=O)O`, the AC50 is 18.5 µM (active).
As to `CCN(CC)CCNc1ccc(CNC=O)c2sc3ccc(OC)cc3c(=O)c12`, the call was inactive.
Same read-out and setting: under `CCOCCOCCO` stands “inactive”.
The same measure, in the same setting: under `CNS(=O)(=O)c1cc(C(=O)N2CCC(CCN3C4CCC3CC(n3c(C)nc5ccccc53)C4)(c3cccc(F)c3)CC2)c(Cl)cc1F` (stereo not given) stands “inactive”; under `N#CCCCCC#N`, “inactive”.
With `FC(F)(F)C(F)(F)C(F)(F)C(F)(F)C(F)(F)C(F)(F)CCI`, the result was inactive.
The same measure, in the same setting: under `CCCOC(=O)c1cc(O)c(O)c(O)c1` stands “inactive”.
Same read-out and setting: under `CC(C)=CCC/C(C)=C/CO` stands “inactive”; under `CCCC(CCC)C(=O)O`, “inactive”; under `COc1ccc(OC(F)(F)F)cc1CN[C@H]1CCCN[C@H]1c1ccccc1`, “inactive”.
Turning to `O=C(O)c1cc(N=Nc2ccc(S(=O)(=O)Nc3ccccn3)cc2)ccc1O`, the molecule was classed as inactive.
On the same count and under the same terms, under `CC/C(=C(\c1ccccc1)c1ccc(OCCN(C)C)cc1)c1ccccc1` stands “inactive”; under `COCC(C)OCC(C)O` (stereo not given), “inactive”; under `CC(C)CCCCCCc1ccc(O)cc1`, “inactive”.
